High-throughput results: PubChem BioAssay, National Center for Advancing Translational Sciences (NCATS)
The list is not random: actives were taken first. Their share in the collection is about 4.3%.
GLP1R ag: agonists of human GLP-1 receptor | 380,000 compounds, 0.007% hits | HEK293 GLP-1R CRE-luciferase, luminescence, 4-6 h; cells express a hypersensitive GLP-1R form | Potency, µM (highest dose often 45.6 µM), for inactives: at the highest dose activation, actives largely listed as activators | P43220; also: potency is read from the fitted curve at half-maximal effect; % of control where 0% means no effect
GLP1R inv ag: inverse agonists of human GLP-1 receptor; Potency, µM (series often up to 38.3 µM), for inactives: at the top dose activity change, negative = inhibition, hits mostly inhibitors; P43220; 410,000 compounds, 1.6% hits; HEK293 GLP-1R CRE-luciferase, luminescence, 24 h; GLP-1R form is constitutively active; also: potency is read from the fitted curve at half-maximal effect; % is scaled to controls: 0 for no effect and ±100 for the full control effect; nearly all actives have a fitted effect of over 55% in size
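GLP-1R inverse agonism mode: basal reporter luminescence in engineered HEK293 cells measured after one day of compound exposure at 37 deg C, with a 12 min room-temperature detection step.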
D3 ag: D3 dopamine receptor (human) agonism | P35462 | D3R DiscoveRx beta-arrestin cells, luminescence, 90 min | max activation, % | 410,000 compounds, 0.58% hits | AID 652048; in the data active = max activation above about 30%; also: 0% is about no effect
Target sequence (P35462 whole entry, looked up): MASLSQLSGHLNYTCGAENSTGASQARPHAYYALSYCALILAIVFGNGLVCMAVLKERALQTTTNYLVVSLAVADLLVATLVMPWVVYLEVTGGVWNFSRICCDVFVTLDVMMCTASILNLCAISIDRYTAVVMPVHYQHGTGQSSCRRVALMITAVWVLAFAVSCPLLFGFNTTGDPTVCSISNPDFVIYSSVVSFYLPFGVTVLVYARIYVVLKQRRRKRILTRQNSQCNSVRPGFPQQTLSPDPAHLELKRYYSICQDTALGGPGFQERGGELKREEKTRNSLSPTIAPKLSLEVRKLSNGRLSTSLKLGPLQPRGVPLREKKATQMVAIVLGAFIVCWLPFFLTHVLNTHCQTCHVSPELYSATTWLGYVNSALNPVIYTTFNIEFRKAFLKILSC
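Cells at 1500/well, incubated overnight, then treated with pinned compounds (dopamine as control) for 90 min at 37 degrees C. DiscoveRx reagent added for 30 - 60 minutes at room temperature; luminescence read.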
DRD3 antagonist: blocks the human D3 dopamine receptor | P35462 | D3R cells, DiscoveRx beta-arrestin luminescence, antagonist mode; active compounds read low | max response, negative = inhibition, % | 360,000 compounds, 2.5% hits; in the data active = max response below about -50%; inconclusive = no clear call, values can overlap the other calls; also: % is scaled to controls: 0 for no effect and ±100 for the full control effect
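Cells expressing the human receptor were seeded at 1500 cells/well, incubated overnight at 37 degrees C in 5% CO2, then exposed to library compounds with dopamine controls for 90 minutes at 37 degrees C before luminescent detection.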
* marks the source's active call; other numbers are inactive results; ? = inconclusive; · = no result shown. Unless noted, calls follow the shape of the dose curve; as a rule, active = well fitted curve in the direction sought with a large enough effect; inconclusive = small, poorly fitted or top-dose-only effect, or another doubt; inactive = no such curve, though single readings can be large; an effect the other way counts as inactive or inconclusive.

SMILES | GLP1R ag | GLP1R inv ag | D3 ag | DRD3 antagonist
CCOC(=O)C1=C(CS(=O)(=O)c2c(C)cc(C)cc2C)NC(=O)NC1c1cccc(OC)c1 (centres undefined) | -2% | 23% | -1 | ·
Fc1ccc(Cc2cn3cc(-c4ccccc4)nc3s2)cc1 | -5% | 5.6µM* | 9 | ·
CCN(CC)CC(=O)NC12CC3CC(CC(C3)C1)C2 | 2% | -6% | -11 | 10
C#CCN(C[C@@H]1[C@@H](OC(=O)Nc2cccs2)[C@@H](OC(=O)Nc2cccs2)Cn2c(=O)ccc(=O)n21)S(=O)(=O)c1ccc(C)cc1 | -8% | 2.8µM* | -2 | -4
Cc1cc2c(c(C)c1CCO)C(=O)[C@H](C)C2 | 6% | 4% | 0 | -50*
Cc1ccc2onc(CC(=O)N3CCN(c4cccc(Cl)c4)CC3)c2c1 | · | ? | -4 | ·
CS(=O)(=O)N1CCC(N2CCN(Cc3ccccc3)C(=O)C2=O)CC1 | · | -7% | -3 | ·
CC(C)(C)OC(=O)N(CCc1ccccc1)Cc1cccc(OCc2cccc(NC(=O)C3CC3)c2)c1 | -2% | ? | 30 | 18
Cc1ccccc1C(=O)N1CCN(c2ccc(NC(=O)c3ccc([N+](=O)[O-])o3)cc2)CC1 | 6% | 47% | -9 | -72*
CCCC1=Nc2cc(C(=O)NCCN3CCOCC3)ccc2Sc2ccccc21 | 6% | ? | 2 | -5
COc1ccc2c(CNCCc3ccccc3OC)c(C(=O)O)n(Cc3ccc(F)cc3Cl)c2c1 | -6% | ? | -17 | ·
Cc1ccccc1NC(=S)NC1CC2CCC(C1)N2Cc1ccco1 (centres undefined) | -7% | -1% | -24 | -15
COc1ccccc1NC(=O)C1(c2ccccc2)CCCC1 | 15% | 4µM* | -1 | -8
CC1(C)CC(=O)C2=C(C1)Nc1cc(Cl)ccc1S2 | 0% | ? | 31* | 14
C[C@H](CO)N1C[C@H](C)[C@@H](CN(C)S(=O)(=O)c2cn(C)cn2)Oc2ccc(NS(=O)(=O)c3ccccc3)cc2C1=O | -5% | 5% | 35* | 7
O=C1CCCCc2cc(O)c(O)cc21 | -2% | 3% | 52* | -2
COC(=O)C1=CN(c2ccc(F)cc2)C=C(C(=O)OC)C1c1cccc([N+](=O)[O-])c1 | 13% | 5.6µM* | 3 | -14
COc1ccc(CCNC(=O)C2CCCN(c3nc4c(C)cc(C)cc4s3)C2)cc1OC (centres undefined) | · | 27% | 10 | ·
CC1CCC(=NNC(=O)c2ccccc2-n2cccc2)CC1 (centres undefined) | 2% | 14% | -7 | 5
O=C(NN1C(=O)/C(=C/c2ccc(O)c([N+](=O)[O-])c2)SC1=S)c1ccccc1Cl | 1% | -11% | -31 | -74*
c1ccc(Cn2c(CNc3nc4ccccc4n3CCN3CCOCC3)nc3ccccc32)cc1 | 1% | 3% | -13 | -54*
CO[C@H]1C=CO[C@@]2(C)Oc3c(C)c(O)c4c(O)c(c5c(nc6cc(C)ccn65)c4c3C2=O)NC(=O)/C(C)=C\C=C[C@H](C)[C@H](O)[C@@H](C)[C@@H](O)[C@@H](C)[C@H](OC(C)=O)[C@@H]1C | · | · | -12 | ·
CCCc1ccc(C(=O)NNC(=O)c2ccc(Cl)cc2)cc1 | 1% | 0% | 3 | 33
C[C@H]1CN([C@@H](C)CO)C(=O)c2cccc(NC(=O)Nc3ccc(C(F)(F)F)cc3)c2O[C@H]1CN(C)C | -4% | 10µM* | -3 | -15
CCCCCc1ccc(OCCOCCn2c[n+](C)c3ccccc32)c(CCCCC)c1 | 4% | ? | -1 | 23
SMILES | GLP1R ag | GLP1R inv ag | D3 ag | DRD3 antagonist
CCC(C)(C)n1nnnc1C(c1ccccc1OC)N1CCN(C(=O)c2ccco2)CC1 (centres undefined) | 2% | -16% | 31* | 1
COc1cccc(C(=O)NC2CC3CCC(C2)N3Cc2ccccc2)c1 (centres undefined) | 1% | -7% | -3 | -108*
O=C(/C=C/c1ccccc1)Nc1cc(-c2nc3ccccc3o2)ccc1Cl | · | 9% | -10 | ·
Cc1cccc(N2CCn3c2nc2c3c(=O)n(CCCc3ccccc3)c(=O)n2C)c1 | · | 3% | -14 | ·
COc1ccc(-c2cc(C)no2)cc1S(=O)(=O)N1CCCN(Cc2ccc(F)cc2)C1 | -1% | 7.1µM* | -1 | -17
Cc1ccc(S(=O)(=O)N2CCN(CC(=O)N/N=C\c3ccc(Cl)c([N+](=O)[O-])c3)CC2)cc1 | -6% | -5% | 2 | -20
CCOc1ccc(NS(=O)(=O)c2ccc3c(c2)CCN3C(C)=O)cc1 | 3% | 5% | -31 | 0
Cc1ccc(Cn2ccnc2SCC(=O)Nc2nnc(C)s2)cc1 | · | 10% | -8 | ·
CCOC(=O)c1nc(C)nc(Sc2n[nH]c(-c3ccc(C(C)(C)C)cc3)n2)c1C | -7% | 10µM* | 12 | 17
CCOc1ccccc1C(=O)NC1CC2CCCC(C1)N2Cc1nnnn1Cc1ccco1 (centres undefined) | 7% | ? | 1 | 10
COc1ccc(C(CNC(=O)c2cccc(NC(=O)c3cccs3)c2)N2CCCC2)cc1 (centres undefined) | -7% | ? | -18 | -82*
O=C1C2C3C=CC(C3)C2C(=O)N1c1n[nH]c(-c2cccnc2)n1 (centres undefined) | -7% | 1% | 1 | -16
CCOC(=O)C1CCN(Cc2cnc(Oc3ccc(C(C)(C)C)cc3)s2)CC1 | 4% | -29% | -1 | -93*
CCO[C@H](Cc1ccc(OCCc2ccc(OS(C)(=O)=O)cc2)cc1)C(=O)O | · | · | -21 | ·
CCS(=O)(=O)c1ncc(Cl)c(C(=O)N(Cc2ccccc2)c2ccc(OC)cc2)n1 | · | ? | -24 | ·
OCCC1CN(Cc2cc(F)ccc2F)CCN1CCCc1ccccc1 (centres undefined) | 10% | ? | -18 | -86*
CC(C)N(Cc1ccccc1)C(C)C (tested in a mixture with another compound) | 3% | · | · | ·
C=CCn1c(=O)n([C@@H]2O[C@H](CO)[C@@H](O)[C@H]2O)c2nc(N)[nH]c(=O)c21 | · | · | 1 | ·
CC(C)(C)C(=O)NC1=NN(c2c(Cl)cc(Cl)cc2Cl)C(=O)C1 | -2% | -21% | -4 | -59*
COc1ccc(-c2noc(-c3ccc(N4CCC(C)CC4)c([N+](=O)[O-])c3)n2)cc1OC | · | 16% | 0 | ·
Cc1ccc(Cl)cc1N1CCN(C(=O)c2ccc3c(c2)N(Cc2ccccc2F)C(=O)c2ccccc2S3(=O)=O)CC1 | 0% | -4% | -14 | ·
O=[N+]([O-])c1c(NCCCO)cc(Sc2ccc(Cl)cc2)c2nonc12 | -19% | ? | -65 | -113*
COc1cccc(N=Nc2ccc(O)c3ncccc23)c1 | 9% | ? | -29 | -110*
COc1ccc(C2c3[nH]c4ccccc4c3C[C@H]3C(=O)N(C4CCN(Cc5ccccc5)CC4)CC(=O)N23)c(OC)c1 (some centres undefined) | 4% | ? | -18 | -30
COc1ncnc2c1ncn2CCCN1CCN(Cc2cccc3ccccc23)CC1 | -8% | ? | -18 | ?
SMILES | GLP1R ag | GLP1R inv ag | D3 ag | DRD3 antagonist
CC(C)(C)OC(=O)[C@H](Cc1ccccc1)NC(=O)c1nc[nH]c1C(=O)NC1CCN(C(=O)OC(C)(C)C)CC1 | -4% | 10µM* | 1 | 11
COc1ccc(-c2nc(SCC(=O)NC3CCCC3)c(-c3ccccc3)[nH]2)cc1OC | · | -18% | -5 | ·
COc1cc2nc(SCC(=O)Nc3ccc(F)cc3)n3nc(CCn4c(C)nc5ccccc54)nc3c2cc1OC | -1% | 11% | -9 | ·
COc1ccc(NC(=O)NC23CC4CC(CC(C4)C2)C3)cc1OC | 0% | ? | -1 | ?
COC(=O)c1c(NC(=O)CN2CCCc3ccccc32)sc(C)c1C | 6% | 0% | -11 | -60*
Cc1ccc(C)c(NC(=O)CN2C(=O)CCc3ccccc32)c1 | · | 17% | 3 | ·
